Only some compounds are listed: those with a hit (about 3.5% of all), similar ones and a draw of the others.
FBA Mtb inh: inhibitors of M. tuberculosis fructose-bisphosphate aldolase | P9WQA3 | purified M. tuberculosis FBA, fluorescence read-out | inhibition, % at 1 µM | 360,000 tested, 2.3% active | AID 588726; in the data active = inhibition above about 27%;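 also: 0% = vehicle and 100% = reference inhibitor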
Target sequence (P9WQA3 whole entry, looked up): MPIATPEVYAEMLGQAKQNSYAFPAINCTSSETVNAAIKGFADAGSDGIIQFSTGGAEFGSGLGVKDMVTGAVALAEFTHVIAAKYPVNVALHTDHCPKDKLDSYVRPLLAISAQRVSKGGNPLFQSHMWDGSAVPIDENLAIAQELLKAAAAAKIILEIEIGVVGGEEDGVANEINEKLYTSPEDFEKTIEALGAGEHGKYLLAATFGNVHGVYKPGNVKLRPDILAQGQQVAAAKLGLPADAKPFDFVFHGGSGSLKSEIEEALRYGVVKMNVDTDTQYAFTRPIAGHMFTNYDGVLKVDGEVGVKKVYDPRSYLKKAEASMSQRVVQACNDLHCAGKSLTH
Rv3671c inh: inhibitors of M. tuberculosis serine protease Rv3671c. AID 2606. P9WHR9. inhibition, % at 5.96 µM. 320,000 tested, 0.048% active; in the data active = inhibition above about 38%;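 also: extracellular domain of Rv3671c used as enzyme; 0% = enzyme with DMSO and 100% = no enzyme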
Mtb hypoxia rep: inhibitors of hypoxia-regulated fluorescent reporter in Mycobacterium tuberculosis | M. tuberculosis hypoxia-regulated fluorescent reporter, fluorescence | fluorescence inhibition, % (no concentration beside the values) | 300,000 tested, 0.1% active | AID 1159583; in the data active = fluorescence inhibition mostly above about 23%, no sharp cut-off; inactive = mostly below about 17%
FadD28 binding: inhibitors of Mycobacterium tuberculosis FadD28 bisubstrate binding; inhibition, % at 12.5 µM; 360,000 tested, 0.22% active; AID 588549; FadD28 bisubstrate probe binding, fluorescence polarization; in the data active = inhibition above about 8.5%, passing the limit was not always enough
UGM FP inh: inhibitors of M. tuberculosis UDP-galactopyranose mutase | P9WIQ1 | purified UGM, fluorescence polarization probe displacement | inhibition, % at 10 µM | 320,000 tested, 0.06% active; in the data active = inhibition above about 10%, passing the limit was not always enough
GDH-TPI counter: counter-screen for M. tuberculosis FBA inhibitors: GDH-TPI coupled enzymes; GDH-TPI coupled enzyme counterscreen, NADH absorbance; inhibition, % at 4.8 µM; 360,000 tested, 1.2% active; AID 588335; in the data active = inhibition above about 30%;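 also: 0% = DMSO wells and 100% = wells lacking the enzyme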
* hit, by the source's call; nt = no result shown; + = active, no number.

SMILES	FBA Mtb inh	Rv3671c inh	Mtb hypoxia rep	FadD28 binding	UGM FP inh	GDH-TPI counter
CCNC(=S)N/N=C(\C)c1cc2ccccc2o1	-4	-5	nt	-1	1	47*
COc1ccccc1NC(=O)c1cnc2n(c1=O)CCS2	-4	-1	nt	-3	0	37*
COc1ccc(Cn2c(O)c(/C=N/NC(=O)c3ccccc3)c(=O)[nH]c2=O)cc1	4	5	0	-7	1	35*
Nc1ccc(C(=O)N/N=C2\CCCc3c2[nH]c2ccccc32)cc1	12	-1	nt	4	3	62*
CCC(=O)c1ccc(N2CCN(C(=O)c3cccs3)CC2)c(F)c1	2	-1	nt	-1	-1	32*
O=C(/C=C/c1ccco1)Nc1ccc2c(c1)OCO2	-6	4	-12	-3	2	33*
COc1ccc(OC)c(/C=C(\NC(=O)c2ccccc2)C(=O)N/N=C/c2ccc(C)s2)c1	-3	12	nt	-3	4	49*
COc1ccc2cc(C3=CC(=O)CCC3)ccc2c1	23	nt	6	-4	nt	31*
Cc1ccc(S(=O)(=O)c2cc3ccc(O)cc3oc2=O)cc1C	+	4	15	1	7	0
Cc1cc(Cl)n2c(nc3ccccc32)c1C#N	+	nt	nt	-1	nt	7
Brc1ccc(-c2ccc(C=NNc3nc4ccccc4[nH]3)o2)cc1	nt	nt	-7	nt	nt	nt
CC1(OC(=O)c2cnc3ccccc3n2)C(=O)C=C2C=C(C3CC3)OC=C2C1=O (stereo not given)	nt	38*	nt	nt	5	nt
CC(/C=C/c1ccco1)=NNC(=O)c1cc(C)[nH]n1	nt	nt	17	nt	nt	nt
CC(C)C1C=C(C(=O)O)OC(OCCCCO)C1 (stereo not given)	nt	nt	8	nt	nt	nt
N=c1c(C(=O)NCc2ccco2)cc2c(=O)n3ccccc3nc2n1C1CCCC1	+	6	10	-1	0	13
COc1cc(C2NC(=O)NC(c3ccccc3)=C2C(C)=O)c(Cl)cc1OCC(=O)O (stereo not given)	-3	0	10	-5	-4	7
O=C(N/N=C\c1ccc(S(=O)(=O)O)o1)c1ccc2c(c1)OCO2	1	1	nt	-1	-3	41*
COc1cccc(C=NNC(=O)c2cccc([N+](=O)[O-])c2)c1OS(=O)(=O)c1ccc(C)cc1	nt	nt	1	nt	nt	nt
COc1ccc(C=CC(=O)c2ccc3cc(OC)c(OC)cc3c2)cc1OC	-4	nt	nt	-10	nt	31*
CSC1=NSC2=NC(=O)/C(=C/c3coc4ccc(O)cc4c3=O)C(=N)N12	13	-14	nt	12*	-3	7
Cc1ccsc1/C=N/NC(=O)c1nnn(-c2nonc2N)c1-c1ccc2c(c1)OCO2	-4	-2	nt	0	-3	32*
O=C(c1cccn2c(=O)c3ccccc3nc12)N1CCN(Cc2ccc3c(c2)OCO3)CC1	23	6	11	-2	nt	20
CN1CCS/C1=C/C=C1\SC(=S)N(CC(=O)O)C1=O	-38	-4	58*	-1	-13	14
CC(=O)NS(=O)(=O)c1ccc(Nc2ccc([N+](=O)[O-])c3nonc23)cc1	-28	-14	38*	1	1	18
COc1ccc(/C=N/Nc2ccccn2)cc1OC	0	11	nt	-1	0	33*
SMILES	FBA Mtb inh	Rv3671c inh	Mtb hypoxia rep	FadD28 binding	UGM FP inh	GDH-TPI counter
CCCc1cc(NCC2CCCO2)n2c(nc3ccccc32)c1C#N (stereo not given)	192*	-11	18	-3	2	15
Cc1ccc2nc(Cl)c(C=NNC(=O)c3ccccc3O)cc2c1	nt	nt	8	nt	nt	nt
Cc1ccccc1NC(=O)CSc1ccc(-c2ccccn2)nn1	0	3	39*	-2	3	-1
COC(=O)C1=C(c2ccc(OC(F)(F)F)cc2)CC2CCC1N2C(=O)N1CCC(O)CC1 (stereo not given)	nt	nt	4	nt	nt	nt
CCCc1cc(NCCCN(C)C)n2c(nc3ccccc32)c1C#N	112*	5	4	1	0	6
CCN(CC)C(=O)CSc1nc2cc3c(cc2c(=O)n1CCCC(=O)NCc1ccc(OC)cc1)OCO3	-3	-2	-4	-5	0	-12
O=C(COc1ccc2c3c(c(=O)oc2c1)CCC3)NCC(O)c1ccccc1 (stereo not given)	3	5	7	-3	1	2
O=[N+]([O-])c1ccc(Nc2ccccc2)c2nonc12	-10	-2	nt	-1	-3	8
COc1ccccc1CCC(=O)Nc1ccc2c(c1)CN(Cc1ccc(C)o1)CC2	3	-2	-3	-3	3	18
Cc1c(C)n(C)c2ccc(C(=O)NCCCN3CCN(C)CC3)cc12	4	-3	2	0	-1	6
COc1ccc(/C=C2\Oc3cc(OCC(=O)N4CCC[C@H]4C(=O)O)ccc3C2=O)c(OC)c1	-1	-8	nt	-4	-2	-3
O=C(Nc1cccc(-c2cn3ccccc3n2)c1)c1ccccc1	3	-4	5	-3	-1	4
Cc1cc(=O)oc2cc(OC(C(=O)O)c3ccccc3)ccc12 (stereo not given)	17	6	7	nt	-1	24
CC(=NO)c1cccc(N2Cc3ccccc3C2)c1	nt	nt	-1	nt	nt	nt
CCN(CC)c1ccc(C=NNC(=O)c2cc3ccccc3[nH]2)cc1	nt	nt	4	nt	nt	nt
Nc1ccc(-c2nc3ccccc3o2)cc1	150*	2	-10	-35	-2	14
CCOC(=O)COc1ccc2c3c(c(=O)oc2c1C)CCC3	17	-9	7	-5	-1	7
CCOC(=O)C1C2COc3ccc(Br)cc3C2N2C(=O)N(c3ccc(C)cc3)C(=O)[C@]12C (stereo not given in full)	nt	nt	-2	nt	nt	nt
CCn1c(=O)c2cc(C(=O)N(C)c3ccccc3F)sc2c2ccccc21	2	-15	13	-16	1	14
O=C(Cc1cc(=O)oc2cc(O)ccc12)NN=Cc1ccc(N(CCCl)CCCl)cc1	182*	nt	5	-2	nt	56*
COc1ccc(-c2csc(Nc3ccc(S(=O)(=O)Nc4cc(OC)nc(OC)n4)cc3)n2)cc1	-2	15	0	12*	-2	19
O=C(N/N=C/c1ccc(O)c(O)c1O)/C(=C/c1ccc([N+](=O)[O-])cc1)NC(=O)c1ccccc1	-10	13	nt	1	-1	37*
COc1ccc(C=CC(=O)c2ccccc2O)cc1	nt	nt	6	nt	nt	nt
CCOC(=O)c1sc(=S)n(C)c1NC(=O)c1ccc(OC)cc1	0	3	21	-4	-3	37*
CCCN1C(=O)C(=Cc2cc(C)n(C)c2C)SC1=Nc1ccc(OCC)cc1	nt	nt	4	nt	nt	nt
c1ccc(-c2ncc(-c3ccn[nH]3)s2)cc1	139*	1	18	-1	-1	15
O=C(O)CCCN1C(=O)/C(=C/c2ccncc2)SC1=S	-4	1	7	-3	-1	38*
Cc1coc2cc3oc(=O)ccc3cc12	3	-10	-12	nt	2	-1
Cc1onc(-c2ccccc2Cl)c1C(=O)Nc1nnc(-c2cccc([N+](=O)[O-])c2)s1	3	4	9	-2	-2	35*

High-throughput results from PubChem BioAssay.
